{
  "source": "the supplement of paper PMC4466140",
  "binders": {"B1": {"name": "unnamed (peptide)", "chain": "IAPIPMPKPNPTHIS"}},
  "data": [
    {"target": "ScBbc1", "experiment": "SPOT peptide array binding signal intensity (averaged, normalized) (arbitrary units (background-subtracted, floor 0; scale differs between SH3 domains)); higher = stronger binding of the SH3 domain to the peptide", "method_in_brief": "(§1)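 Detection of bound protein relied on anti-GST antibody, an HRP anti-mouse secondary and luminol, with imaging and quantification in Genespotter. The bound protein was GST-fused SH3 domains from four yeast species, incubated at 10 μg/ml overnight at 4°C in TBS-based blocking buffer on cellulose membranes carrying synthetic 15-mer peptides with cysteines replaced by serines. Binding signal is normalized, background-subtracted spot intensity averaged over replicates, in arbitrary units that differ between domains.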", "values": [
      {"binder": "B1", "SPOT peptide array binding signal intensity": "≤ 0"}
    ]},
    {"target": "ScBem1-D1", "experiment": "SPOT peptide array binding signal intensity (averaged, normalized) (arbitrary units (background-subtracted, floor 0; scale differs between SH3 domains)); higher = stronger binding of the SH3 domain to the peptide", "method_in_brief": "as §1", "values": [
      {"binder": "B1", "SPOT peptide array binding signal intensity": "≤ 0"}
    ]},
    {"target": "ScBzz1-D1", "experiment": "SPOT peptide array binding signal intensity (averaged, normalized) (arbitrary units (background-subtracted, floor 0; scale differs between SH3 domains)); higher = stronger binding of the SH3 domain to the peptide", "method_in_brief": "as §1", "values": [
      {"binder": "B1", "SPOT peptide array binding signal intensity": "≤ 0"}
    ]},
    {"target": "ScBzz1-D2", "experiment": "SPOT peptide array binding signal intensity (averaged, normalized) (arbitrary units (background-subtracted, floor 0; scale differs between SH3 domains)); higher = stronger binding of the SH3 domain to the peptide", "method_in_brief": "as §1", "values": [
      {"binder": "B1", "SPOT peptide array binding signal intensity": "≤ 0"}
    ]},
    {"target": "ScCyk3", "experiment": "SPOT peptide array binding signal intensity (averaged, normalized) (arbitrary units (background-subtracted, floor 0; scale differs between SH3 domains)); higher = stronger binding of the SH3 domain to the peptide", "method_in_brief": "as §1", "values": [
      {"binder": "B1", "SPOT peptide array binding signal intensity": "≤ 0"}
    ]},
    {"target": "ScFus1", "experiment": "SPOT peptide array binding signal intensity (averaged, normalized) (arbitrary units (background-subtracted, floor 0; scale differs between SH3 domains)); higher = stronger binding of the SH3 domain to the peptide", "method_in_brief": "as §1", "values": [
      {"binder": "B1", "SPOT peptide array binding signal intensity": 56}
    ]},
    {"target": "ScHof1", "experiment": "SPOT peptide array binding signal intensity (averaged, normalized) (arbitrary units (background-subtracted, floor 0; scale differs between SH3 domains)); higher = stronger binding of the SH3 domain to the peptide", "method_in_brief": "as §1", "values": [
      {"binder": "B1", "SPOT peptide array binding signal intensity": "≤ 0"}
    ]},
    {"target": "ScHse1", "experiment": "SPOT peptide array binding signal intensity (averaged, normalized) (arbitrary units (background-subtracted, floor 0; scale differs between SH3 domains)); higher = stronger binding of the SH3 domain to the peptide", "method_in_brief": "as §1", "values": [
      {"binder": "B1", "SPOT peptide array binding signal intensity": "≤ 0"}
    ]},
    {"target": "ScLsb1", "experiment": "SPOT peptide array binding signal intensity (averaged, normalized) (arbitrary units (background-subtracted, floor 0; scale differs between SH3 domains)); higher = stronger binding of the SH3 domain to the peptide", "method_in_brief": "as §1", "values": [
      {"binder": "B1", "SPOT peptide array binding signal intensity": "≤ 0"}
    ]},
    {"target": "ScLsb2", "experiment": "SPOT peptide array binding signal intensity (averaged, normalized) (arbitrary units (background-subtracted, floor 0; scale differs between SH3 domains)); higher = stronger binding of the SH3 domain to the peptide", "method_in_brief": "as §1", "values": [
      {"binder": "B1", "SPOT peptide array binding signal intensity": "≤ 0"}
    ]},
    {"target": "ScLsb3", "experiment": "SPOT peptide array binding signal intensity (averaged, normalized) (arbitrary units (background-subtracted, floor 0; scale differs between SH3 domains)); higher = stronger binding of the SH3 domain to the peptide", "method_in_brief": "as §1", "values": [
      {"binder": "B1", "SPOT peptide array binding signal intensity": "≤ 0"}
    ]},
    {"target": "ScLsb4", "experiment": "SPOT peptide array binding signal intensity (averaged, normalized) (arbitrary units (background-subtracted, floor 0; scale differs between SH3 domains)); higher = stronger binding of the SH3 domain to the peptide", "method_in_brief": "as §1", "values": [
      {"binder": "B1", "SPOT peptide array binding signal intensity": "≤ 0"}
    ]},
    {"target": "ScMyo3", "experiment": "SPOT peptide array binding signal intensity (averaged, normalized) (arbitrary units (background-subtracted, floor 0; scale differs between SH3 domains)); higher = stronger binding of the SH3 domain to the peptide", "method_in_brief": "as §1", "values": [
      {"binder": "B1", "SPOT peptide array binding signal intensity": "≤ 0"}
    ]},
    {"target": "ScMyo5", "experiment": "SPOT peptide array binding signal intensity (averaged, normalized) (arbitrary units (background-subtracted, floor 0; scale differs between SH3 domains)); higher = stronger binding of the SH3 domain to the peptide", "method_in_brief": "as §1", "values": [
      {"binder": "B1", "SPOT peptide array binding signal intensity": "≤ 0"}
    ]},
    {"target": "ScNbp2", "experiment": "SPOT peptide array binding signal intensity (averaged, normalized) (arbitrary units (background-subtracted, floor 0; scale differs between SH3 domains)); higher = stronger binding of the SH3 domain to the peptide", "method_in_brief": "as §1", "values": [
      {"binder": "B1", "SPOT peptide array binding signal intensity": 158}
    ]},
    {"target": "ScPex13", "experiment": "SPOT peptide array binding signal intensity (averaged, normalized) (arbitrary units (background-subtracted, floor 0; scale differs between SH3 domains)); higher = stronger binding of the SH3 domain to the peptide", "method_in_brief": "as §1", "values": [
      {"binder": "B1", "SPOT peptide array binding signal intensity": 22.2}
    ]},
    {"target": "ScRvs167", "experiment": "SPOT peptide array binding signal intensity (averaged, normalized) (arbitrary units (background-subtracted, floor 0; scale differs between SH3 domains)); higher = stronger binding of the SH3 domain to the peptide", "method_in_brief": "as §1", "values": [
      {"binder": "B1", "SPOT peptide array binding signal intensity": 0.333}
    ]},
    {"target": "ScSho1", "experiment": "SPOT peptide array binding signal intensity (averaged, normalized) (arbitrary units (background-subtracted, floor 0; scale differs between SH3 domains)); higher = stronger binding of the SH3 domain to the peptide", "method_in_brief": "as §1", "values": [
      {"binder": "B1", "SPOT peptide array binding signal intensity": 158}
    ]},
    {"target": "ScSla1-D1-D2", "experiment": "SPOT peptide array binding signal intensity (averaged, normalized) (arbitrary units (background-subtracted, floor 0; scale differs between SH3 domains)); higher = stronger binding of the SH3 domain to the peptide", "method_in_brief": "as §1", "values": [
      {"binder": "B1", "SPOT peptide array binding signal intensity": 0.5}
    ]},
    {"target": "ScSla1-D3", "experiment": "SPOT peptide array binding signal intensity (averaged, normalized) (arbitrary units (background-subtracted, floor 0; scale differs between SH3 domains)); higher = stronger binding of the SH3 domain to the peptide", "method_in_brief": "as §1", "values": [
      {"binder": "B1", "SPOT peptide array binding signal intensity": 81.5}
    ]},
    {"target": "SpAbp1-D1", "experiment": "SPOT peptide array binding signal intensity (averaged, normalized) (arbitrary units (background-subtracted, floor 0; scale differs between SH3 domains)); higher = stronger binding of the SH3 domain to the peptide", "method_in_brief": "as §1", "values": [
      {"binder": "B1", "SPOT peptide array binding signal intensity": 8.5}
    ]},
    {"target": "SpBbc1", "experiment": "SPOT peptide array binding signal intensity (averaged, normalized) (arbitrary units (background-subtracted, floor 0; scale differs between SH3 domains)); higher = stronger binding of the SH3 domain to the peptide", "method_in_brief": "as §1", "values": [
      {"binder": "B1", "SPOT peptide array binding signal intensity": "≤ 0"}
    ]},
    {"target": "SpBzz1-D1", "experiment": "SPOT peptide array binding signal intensity (averaged, normalized) (arbitrary units (background-subtracted, floor 0; scale differs between SH3 domains)); higher = stronger binding of the SH3 domain to the peptide", "method_in_brief": "as §1", "values": [
      {"binder": "B1", "SPOT peptide array binding signal intensity": 37.5}
    ]},
    {"target": "SpBzz1-D2", "experiment": "SPOT peptide array binding signal intensity (averaged, normalized) (arbitrary units (background-subtracted, floor 0; scale differs between SH3 domains)); higher = stronger binding of the SH3 domain to the peptide", "method_in_brief": "as §1", "values": [
      {"binder": "B1", "SPOT peptide array binding signal intensity": 0.5}
    ]},
    {"target": "SpCyk3", "experiment": "SPOT peptide array binding signal intensity (averaged, normalized) (arbitrary units (background-subtracted, floor 0; scale differs between SH3 domains)); higher = stronger binding of the SH3 domain to the peptide", "method_in_brief": "as §1", "values": [
      {"binder": "B1", "SPOT peptide array binding signal intensity": "≤ 0"}
    ]},
    {"target": "SpHof1", "experiment": "SPOT peptide array binding signal intensity (averaged, normalized) (arbitrary units (background-subtracted, floor 0; scale differs between SH3 domains)); higher = stronger binding of the SH3 domain to the peptide", "method_in_brief": "as §1", "values": [
      {"binder": "B1", "SPOT peptide array binding signal intensity": "≤ 0"}
    ]},
    {"target": "SpHof1-2", "experiment": "SPOT peptide array binding signal intensity (averaged, normalized) (arbitrary units (background-subtracted, floor 0; scale differs between SH3 domains)); higher = stronger binding of the SH3 domain to the peptide", "method_in_brief": "as §1", "values": [
      {"binder": "B1", "SPOT peptide array binding signal intensity": 7}
    ]},
    {"target": "SpHof1-3", "experiment": "SPOT peptide array binding signal intensity (averaged, normalized) (arbitrary units (background-subtracted, floor 0; scale differs between SH3 domains)); higher = stronger binding of the SH3 domain to the peptide", "method_in_brief": "as §1", "values": [
      {"binder": "B1", "SPOT peptide array binding signal intensity": "≤ 0"}
    ]},
    {"target": "SpHse1", "experiment": "SPOT peptide array binding signal intensity (averaged, normalized) (arbitrary units (background-subtracted, floor 0; scale differs between SH3 domains)); higher = stronger binding of the SH3 domain to the peptide", "method_in_brief": "as §1", "values": [
      {"binder": "B1", "SPOT peptide array binding signal intensity": 217}
    ]},
    {"target": "SpLsb1", "experiment": "SPOT peptide array binding signal intensity (averaged, normalized) (arbitrary units (background-subtracted, floor 0; scale differs between SH3 domains)); higher = stronger binding of the SH3 domain to the peptide", "method_in_brief": "as §1", "values": [
      {"binder": "B1", "SPOT peptide array binding signal intensity": "≤ 0"}
    ]},
    {"target": "SpLsb4", "experiment": "SPOT peptide array binding signal intensity (averaged, normalized) (arbitrary units (background-subtracted, floor 0; scale differs between SH3 domains)); higher = stronger binding of the SH3 domain to the peptide", "method_in_brief": "as §1", "values": [
      {"binder": "B1", "SPOT peptide array binding signal intensity": 92.5}
    ]},
    {"target": "SpMyo1", "experiment": "SPOT peptide array binding signal intensity (averaged, normalized) (arbitrary units (background-subtracted, floor 0; scale differs between SH3 domains)); higher = stronger binding of the SH3 domain to the peptide", "method_in_brief": "as §1", "values": [
      {"binder": "B1", "SPOT peptide array binding signal intensity": 0.5}
    ]},
    {"target": "SpNbp2", "experiment": "SPOT peptide array binding signal intensity (averaged, normalized) (arbitrary units (background-subtracted, floor 0; scale differs between SH3 domains)); higher = stronger binding of the SH3 domain to the peptide", "method_in_brief": "as §1", "values": [
      {"binder": "B1", "SPOT peptide array binding signal intensity": 29}
    ]},
    {"target": "SpPex13", "experiment": "SPOT peptide array binding signal intensity (averaged, normalized) (arbitrary units (background-subtracted, floor 0; scale differs between SH3 domains)); higher = stronger binding of the SH3 domain to the peptide", "method_in_brief": "as §1", "values": [
      {"binder": "B1", "SPOT peptide array binding signal intensity": 2}
    ]},
    {"target": "SpRvs167", "experiment": "SPOT peptide array binding signal intensity (averaged, normalized) (arbitrary units (background-subtracted, floor 0; scale differs between SH3 domains)); higher = stronger binding of the SH3 domain to the peptide", "method_in_brief": "as §1", "values": [
      {"binder": "B1", "SPOT peptide array binding signal intensity": "≤ 0"}
    ]},
    {"target": "SpSla1-D1-D2", "experiment": "SPOT peptide array binding signal intensity (averaged, normalized) (arbitrary units (background-subtracted, floor 0; scale differs between SH3 domains)); higher = stronger binding of the SH3 domain to the peptide", "method_in_brief": "as §1", "values": [
      {"binder": "B1", "SPOT peptide array binding signal intensity": "≤ 0"}
    ]},
    {"target": "SpSla1-D3", "experiment": "SPOT peptide array binding signal intensity (averaged, normalized) (arbitrary units (background-subtracted, floor 0; scale differs between SH3 domains)); higher = stronger binding of the SH3 domain to the peptide", "method_in_brief": "as §1", "values": [
      {"binder": "B1", "SPOT peptide array binding signal intensity": 32}
    ]}
  ]
}
